According to PubChem BioAssay (NCATS):
Inconclusive results are not listed. Activity calls are given as the source filed them. Calls come from the whole dose curve; as a rule, active = well fitted inhibition curve with a large enough effect; inconclusive = small, poorly fitted or top-dose-only effect; inactive = flat fitted curve, though single readings scatter.

Tests used:
Test in all cases: qHTS profiling for inhibitors of Plasmodium falciparum proliferation (AID 504749); note: nearly all actives have a fitted effect of over 60% in size
Details in all cases: P. falciparum in erythrocytes, SYBR Green DNA, 72 h; series mostly up to 28.7 µM
CP305 = system: CP305
In short: (§1)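 Parasite proliferation within erythrocytes, 72 h exposure. Endpoint: SYBR Green I fluorescence after overnight lysis at room temperature. Controls: 0.29 uM artemisinin, DMSO.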

CP315 = system: CP315
In short: as §1

CP325 = system: CP325
In short: as §1

CP329 = system: CP329
In short: as §1

CP335 = system: CP335
In short: as §1

DFO2036 = system: DFO2036
In short: as §1

DIV14 = system: DIV14
In short: as §1

DIV17 = system: DIV17
In short: as §1

DIV30 = system: DIV30
In short: as §1

Dd2 = system: Dd2
In short: as §1

ECU = system: ECU
In short: as §1

FAB9 = system: FAB9
In short: as §1

GB4 = system: GB4
In short: as §1

HB3 = system: HB3
In short: as §1

ICS = system: ICS
In short: as §1

JCK = system: JCK
In short: as §1

N140 = system: N140
In short: as §1

P93_24 = system: P93_24
In short: as §1

P94_40 = system: P94_40
In short: as §1

PAD = system: PAD
In short: as §1

Measured: Potency
Potency is the fitted concentration of half-maximal effect.

COc1c2c(cc3c1OCO3)CCN(C)C2
inactive: CP305 | CP315 | CP325 | CP329 | CP335 | DFO2036 | DIV14 | DIV17 | DIV30 | Dd2 | ECU | FAB9 | GB4 | HB3 | ICS | JCK | N140 | P93_24 | P94_40 | PAD

O=C(Nc1ccc(Br)cc1)c1cc(Br)cc(Br)c1O
inactive: CP305 | CP315 | CP325 | CP329 | CP335 | DFO2036 | DIV14 | DIV17 | DIV30 | Dd2 | ECU | FAB9 | GB4 | HB3 | ICS | JCK | N140 | P93_24 | P94_40 | PAD

CCCC(C)(COC(N)=O)COC(N)=O
inactive: CP305 | CP315 | CP325 | CP329 | CP335 | DFO2036 | DIV14 | DIV17 | DIV30 | Dd2 | ECU | FAB9 | GB4 | HB3 | ICS | JCK | N140 | P93_24 | P94_40 | PAD

Nc1nc(N)nc(NC2CC2)n1
inactive: CP305 | CP315 | CP325 | CP329 | CP335 | DFO2036 | DIV14 | DIV17 | DIV30 | Dd2 | ECU | FAB9 | GB4 | HB3 | ICS | JCK | N140 | P93_24 | P94_40 | PAD

NNc1ccccc1
inactive: CP305 | CP325 | CP329 | CP335 | DFO2036 | DIV14 | DIV17 | DIV30 | Dd2 | ECU | FAB9 | GB4 | HB3 | ICS | JCK | N140 | P93_24 | P94_40 | PAD

CN1C(=O)CCS(=O)(=O)C1c1ccc(Cl)cc1 (stereo unspecified)
inactive: CP305 | CP315 | CP325 | CP329 | CP335 | DFO2036 | DIV14 | DIV17 | DIV30 | Dd2 | ECU | FAB9 | GB4 | HB3 | ICS | JCK | N140 | P93_24 | P94_40 | PAD

Nc1ccc([As](=O)(O)O)cc1
inactive: CP305 | CP315 | CP325 | CP329 | CP335 | DFO2036 | DIV14 | DIV17 | DIV30 | ECU | FAB9 | HB3 | JCK | N140 | P93_24 | PAD

CCOP(=S)(OCC)Oc1ccc2c(C)c(Cl)c(=O)oc2c1
inactive: CP315 | DIV14 | DIV17 | Dd2 | ECU | FAB9 | GB4 | HB3 | JCK | PAD
active: P94_40 11.2 µM

CCC1(CC)C(=O)C=CNC1=O
inactive: CP305 | CP315 | CP325 | CP329 | CP335 | DFO2036 | DIV14 | DIV17 | DIV30 | Dd2 | ECU | FAB9 | GB4 | HB3 | ICS | JCK | N140 | P93_24 | P94_40 | PAD

CN1CCC(O)(c2ccc(F)cc2)C(C(=O)c2ccc(F)cc2)C1 (stereo unspecified)
inactive: CP305 | CP315 | CP325 | CP329 | CP335 | DFO2036 | DIV14 | DIV17 | DIV30 | Dd2 | ECU | FAB9 | GB4 | HB3 | ICS | JCK | N140 | P94_40 | PAD

C=CCN1C[C@H](C)N([C@H](c2ccc(C(=O)N(CC)CC)cc2)c2cccc(OC)c2)C[C@H]1C
active: Dd2 11.2 µM | ICS 12.6 µM
inactive: CP305 | CP315 | CP325 | CP329 | DIV30 | JCK

CC(C)NC(C)C
inactive: CP305 | CP325 | CP329 | DFO2036 | DIV14 | DIV17 | DIV30 | Dd2 | ECU | FAB9 | GB4 | HB3 | ICS | JCK | N140 | P93_24 | PAD

O=C1c2ccccc2C(=O)C1C(=O)C(c1ccccc1)c1ccccc1
inactive: CP305 | CP315 | CP325 | CP329 | CP335 | DFO2036 | DIV14 | DIV17 | DIV30 | Dd2 | ECU | FAB9 | HB3 | JCK | N140 | P93_24 | P94_40 | PAD

COc1ccc2c(c1)C13CCCC[C@@H]1C(C2)N(C)CC3 (stereo partly specified)
active: DIV14 2.69 µM | DIV17 3.01 µM | Dd2 5.62 µM
inactive: CP305 | CP315 | CP325 | CP329 | DFO2036 | FAB9 | HB3 | JCK | N140

O=C1CN=C(c2ccccc2)c2cc([N+](=O)[O-])ccc2N1
inactive: CP305 | CP315 | CP325 | CP329 | CP335 | DFO2036 | DIV17 | DIV30 | Dd2 | ECU | FAB9 | GB4 | HB3 | ICS | JCK | N140 | P93_24 | P94_40 | PAD

C[C@]12CCC(=O)C=C1CC[C@@H]1[C@@H]2CC[C@]2(C)C(=O)CC[C@@H]12
inactive: CP305 | CP315 | CP325 | CP329 | CP335 | DFO2036 | DIV14 | DIV30 | Dd2 | FAB9 | GB4 | HB3 | ICS | JCK | N140 | P93_24 | P94_40

COP(=S)(OC)Oc1ccc(S(=O)(=O)N(C)C)cc1
inactive: CP305 | CP315 | CP325 | CP329 | CP335 | DFO2036 | DIV14 | DIV17 | DIV30 | Dd2 | ECU | FAB9 | GB4 | HB3 | ICS | JCK | N140 | P93_24 | P94_40 | PAD

Cc1ncsc1CCCl
inactive: CP305 | CP315 | CP325 | CP329 | CP335 | DFO2036 | DIV14 | DIV17 | DIV30 | Dd2 | ECU | FAB9 | GB4 | HB3 | ICS | JCK | N140 | P94_40 | PAD

CC(C)(C)NCC(O)c1ccccc1Cl (stereo unspecified)
inactive: CP305 | CP315 | CP325 | CP329 | DFO2036 | FAB9 | JCK
active: DIV14 8.49 µM | DIV17 6.01 µM | Dd2 11.2 µM | GB4 13.5 µM | ICS 7.08 µM | P94_40 11.2 µM

COC1CC(=C(c2cccs2)c2cccs2)C[N+](C)(C)C1 (stereo unspecified)
active: CP335 6.01 µM | DFO2036 5.62 µM | ECU 8.91 µM | GB4 7.57 µM | HB3 8.91 µM | ICS 3.98 µM | N140 7.94 µM | P93_24 5.01 µM | P94_40 2.24 µM

NC(=O)c1cc([N+](=O)[O-])cc([N+](=O)[O-])c1
inactive: CP305 | CP315 | DIV30 | Dd2 | ECU | FAB9 | HB3 | P94_40 | PAD

Clc1ccc(C(c2ccc(Cl)cc2)C(Cl)(Cl)Cl)cc1
inactive: CP305 | CP315 | CP325 | CP329 | CP335 | DFO2036 | Dd2 | ECU | FAB9 | HB3 | JCK | P93_24

Cc1nnc2n1-c1ccc(Cl)cc1C(c1ccccc1)=NC2
active: ICS 8.91 µM
inactive: CP305 | CP315 | CP325 | CP329 | DFO2036 | DIV14 | DIV17 | Dd2 | ECU | FAB9 | GB4 | HB3 | N140 | P93_24 | PAD

O=c1[nH]oc2c1CCNC2
inactive: CP305 | CP315 | CP325 | CP329 | CP335 | DFO2036 | DIV14 | DIV17 | DIV30 | Dd2 | ECU | FAB9 | GB4 | HB3 | ICS | N140 | P93_24 | P94_40 | PAD

CCCCCCCCCC(=O)O[C@H]1CC[C@H]2[C@@H]3CCC4=CC(=O)CC[C@@H]4[C@H]3CC[C@]12C
inactive: CP305 | CP315 | CP325 | CP329 | CP335 | DFO2036 | DIV14 | DIV17 | DIV30 | ECU | FAB9 | GB4 | HB3 | JCK | N140 | P93_24 | P94_40 | PAD

Oc1ccc(Cl)cc1
inactive: CP305 | CP315 | CP325 | CP329 | DFO2036 | DIV14 | DIV17 | DIV30 | Dd2 | ECU | FAB9 | GB4 | HB3 | ICS | JCK | N140 | P93_24 | P94_40 | PAD

COc1ccc2c(c1OC)C(=O)O[C@H]2[C@@H]1c2cc3c(cc2CCN1C)OCO3
inactive: CP305 | CP315 | CP325 | CP329 | CP335 | DIV14 | DIV17 | DIV30 | GB4

O=C(N/N=C/c1ccc([N+](=O)[O-])o1)c1cc([N+](=O)[O-])cc([N+](=O)[O-])c1O
inactive: DIV14
active: DFO2036 3.98 µM | HB3 1.58 µM | N140 0.708 µM | P93_24 0.1 µM | P94_40 0.0794 µM | PAD 0.0071 µM

O=C1c2ccccc2C(=O)c2ccccc21
inactive: CP315 | CP325 | CP329 | DFO2036 | JCK | P94_40
active: HB3 11.2 µM | ICS 3.55 µM

COC(=O)C(c1ccccc1)C1CCCCN1 (stereo unspecified)
inactive: CP305 | CP315 | CP325 | CP329 | CP335 | DFO2036 | DIV30 | ECU | FAB9 | HB3 | ICS | JCK | N140 | P93_24 | P94_40 | PAD

C[C@](O)(CS(=O)(=O)c1ccc(F)cc1)C(=O)Nc1ccc(C#N)c(C(F)(F)F)c1
inactive: CP305 | CP315 | CP325 | CP329 | CP335 | DFO2036 | DIV30 | Dd2 | FAB9 | GB4 | HB3 | ICS | JCK | N140 | P93_24 | P94_40 | PAD

COP(=S)(OC)Oc1ccc(SC)c(C)c1
inactive: CP305 | CP315 | CP325 | CP329 | CP335 | DFO2036 | DIV14 | DIV17 | DIV30 | Dd2 | ECU | FAB9 | GB4 | HB3 | ICS | N140 | P93_24 | P94_40 | PAD
